Calls of active or inactive are those of the source. How the source made its calls: active means hit-call score of the fitted dose curve at least 0.9, where 1 is the maximum; inactive means score below 0.9.
Key:
Settings in all cases: mRNA level, 48 h; actives raise or lower the signal
[1] = read-out: Glutathione S-Transferase (GSTA2), GSTA2 (gene 2939); experiment: LTEA_HepaRG_GSTA2: Life Technologies and Expression Analysis (LTEA) Assay for Glutathione S-Transferase (GSTA2) using HepaRG (AID 2283497)
Summary of the method: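 HepaRG, 48 h dosing, 8-pt half-log CRC from 100 uM, 0.5% DMSO vehicle, n=2; RNA → Fluidigm TaqMan qRT-PCR; GSTA2 vs ACTB/GAPDH/POLR2A; gain/loss fit vs DMSO.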

[2] = read-out: growth arrest and DNA damage 45 (GADD45G), GADD45G (gene 10912); experiment: LTEA_HepaRG_GADD45G: Life Technologies and Expression Analysis (LTEA) Assay for growth arrest and DNA damage 45 (GADD45G) using HepaRG (AID 2283499)
Summary of the method: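 HepaRG, 48 h exposure, top 100 uM, half-log 8-point series, 0.5% DMSO vehicle, duplicates. Readout: GADD45G transcript by qRT-PCR (Fluidigm array), housekeeping-normalised (ACTB/GAPDH/POLR2A). Bidirectional curve fit vs DMSO baseline.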

[3] = read-out: Glutamate-cysteine ligase regulatory (GCLM), GCLM (gene 2730); experiment: LTEA_HepaRG_GCLM: Life Technologies and Expression Analysis (LTEA) Assay for Glutamate-cysteine ligase regulatory (GCLM) using HepaRG (AID 2283500)
Summary of the method: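 Differentiated human HepaRG cells exposed 48 h in serum-free induction medium to 8-point half-log concentrations (top 100 uM, 0.5% DMSO), in duplicate. GCLM mRNA quantified by qRT-PCR, normalized to ACTB, GAPDH, POLR2A; bidirectional fitting versus DMSO.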

[4] = read-out: Glutathione S-transferase M3 (GSTM3), GSTM3 (gene 2947); experiment: LTEA_HepaRG_GSTM3: Life Technologies and Expression Analysis (LTEA) Assay for Glutathione S-transferase M3 (GSTM3) using HepaRG (AID 2283501)
Summary of the method: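 qRT-PCR read-out of GSTM3 transcript, normalized to three housekeeping genes, from human HepaRG cells after 48 h chemical exposure. Eight-point half-log series, top 100 uM, 0.5% DMSO vehicle; gain or loss fitted relative to DMSO baseline.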

[5] = read-out: Hypoxia-inducible factor 1-alpha (Homo sapiens) (UniProt Q16665); experiment: LTEA_HepaRG_HIF1A: Life Technologies and Expression Analysis (LTEA) Assay for Hypoxia-inducible factor 1 (HIF1A) Trancription factor using HepaRG (AID 2283503);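 further: HIF1A transcript by TaqMan qRT-PCR normalized to ACTB GAPDH and POLR2A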
Summary of the method: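 HepaRG, 48 h exposure, 8-pt half-log series from 100 uM, 0.5% DMSO vehicle, duplicates. Readout: HIF1A transcript by qRT-PCR (Fluidigm array), housekeeping-normalised. Bidirectional curve fit vs DMSO baseline.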

[6] = read-out: 3-Hydroxy-3-Methylglutaryl-CoA Synthase 2 (HMGCS2), HMGCS2 (gene 3158); experiment: LTEA_HepaRG_HMGCS2: Life Technologies and Expression Analysis (LTEA) Assay for 3-Hydroxy-3-Methylglutaryl-CoA Synthase 2 (HMGCS2) using HepaRG (AID 2283504)
Summary of the method: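 qRT-PCR read-out of HMGCS2 transcript, normalised to three housekeeping genes, in HepaRG cells after 48 h chemical exposure. Eight-point curves from 100 uM, half-log dilutions, 0.5% DMSO vehicle; gain or loss fitted relative to DMSO baseline.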

HGF (gene 3082) = experiment: LTEA_HepaRG_HGF: Life Technologies and Expression Analysis (LTEA) Assay for Hepatocyte Growth Facto (HGF) using HepaRG (AID 2283505)
Summary of the method: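 HepaRG, 48 h dosing, 8-pt half-log series from 100 uM in 0.5% DMSO, duplicates. Readout: TaqMan qRT-PCR of HGF mRNA, housekeeping-normalized; bidirectional curve fit vs DMSO baseline.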

[7] = read-out: Insulin Like Growth Factor 1 (IGF1), IGF1 (gene 3479); experiment: LTEA_HepaRG_IGF1: Life Technologies and Expression Analysis (LTEA) Assay for Insulin Like Growth Factor 1 (IGF1) using HepaRG (AID 2283506)
Summary of the method: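 Differentiated human HepaRG cells were dosed for 48 h in serum-free induction medium with 0.5% DMSO, eight half-log concentrations up to 100 uM, in duplicate. IGF1 mRNA was quantified by qRT-PCR normalized to ACTB, GAPDH, POLR2A; bidirectional fitting versus DMSO.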

[8] = read-out: Intercellular Adhesion Molecule 1 (ICAM1), ICAM1 (gene 3383); experiment: LTEA_HepaRG_ICAM1: Life Technologies and Expression Analysis (LTEA) Assay for Intercellular Adhesion Molecule 1 (ICAM1) using HepaRG (AID 2283507)
Summary of the method: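 HepaRG, 48 h exposure, 8-pt half-log series from 100 uM, 0.5% DMSO vehicle, duplicates. Readout: TaqMan qRT-PCR mRNA, housekeeping-normalized (ACTB/GAPDH/POLR2A). Bidirectional curve fit vs DMSO baseline.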

[9] = read-out: Insulin-like growth factor-binding protein 1 (IGFBP1), IGFBP1 (gene 3484); experiment: LTEA_HepaRG_IGFBP1: Life Technologies and Expression Analysis (LTEA) Assay for Insulin-like growth factor-binding protein 1 (IGFBP1) using HepaRG (AID 2283508)
Summary of the method: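 qRT-PCR mRNA read-out (TaqMan, Fluidigm array), normalised to three housekeeping genes; HepaRG cells, 48 h exposure, 8-pt half-log series from 100 uM, 0.5% DMSO vehicle; bidirectional curve fit vs DMSO baseline.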

[10] = read-out: Interleukin 6 (IL6), IL6 (gene 3569); experiment: LTEA_HepaRG_IL6: Life Technologies and Expression Analysis (LTEA) Assay for Interleukin 6 (IL6) using HepaRG (AID 2283509)
Summary of the method: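 HepaRG, ~100,000 cells/well, 48 h pre-culture; serum-free induction medium; cmpd 8-pt half-log from 100 uM, 0.5% DMSO, duplicate, 48 h. Lysis in RLT, TaqMan qRT-PCR; gain or loss vs DMSO.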

[11] = read-out: Interleukin 6 Receptor (IL6R), IL6R (gene 3570); experiment: LTEA_HepaRG_IL6R: Life Technologies and Expression Analysis (LTEA) Assay for Interleukin 6 Receptor (IL6R) using HepaRG (AID 2283510)
Summary of the method: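 Differentiated human HepaRG cells, plated 48 h then switched to serum-free induction medium, were dosed in duplicate for 48 h at eight half-log concentrations up to 100 uM in 0.5% DMSO. IL6R mRNA quantified by qRT-PCR, normalized to ACTB/GAPDH/POLR2A; bidirectional fit versus DMSO.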

[12] = read-out: Potassium channel subfamily K member 1 (KCNK1), KCNK1 (gene 3775); experiment: LTEA_HepaRG_KCNK1: Life Technologies and Expression Analysis (LTEA) Assay for Potassium channel subfamily K member 1 (KCNK1) using HepaRG (AID 2283511)
Summary of the method: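 Gain or loss of KCNK1 mRNA is the read-out, quantified by qRT-PCR against three housekeeping genes after 48 h chemical treatment of human HepaRG liver cells. Concentrations ran from 100 uM downward in half-log steps, vehicle 0.5% DMSO.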

[13] = read-out: Keratin 19 (KRT19), KRT19 (gene 3880); experiment: LTEA_HepaRG_KRT19: Life Technologies and Expression Analysis (LTEA) Assay for Keratin 19 (KRT19) using HepaRG (AID 2283512)
Summary of the method: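 HepaRG, 48 h chemical exposure, 8-pt half-log CRC from 100 uM, 0.5% DMSO vehicle, duplicates. Readout: TaqMan qRT-PCR of KRT19 mRNA, housekeeping-normalized (ACTB/GAPDH/POLR2A). Bidirectional fit vs DMSO baseline.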

[14] = read-out: JUN Transcription Factor, JUN (gene 3725); experiment: LTEA_HepaRG_JUN: Life Technologies and Expression Analysis (LTEA) Assay for JUN Transcription Factor using HepaRG (AID 2283513)
Summary of the method: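 Differentiated HepaRG cells were exposed to chemicals for 48 h in serum-free induction medium, 8 concentrations from 100 uM in half-log steps, 0.5% DMSO vehicle, in duplicate. JUN mRNA was quantified by TaqMan qRT-PCR, normalized to ACTB, GAPDH, POLR2A.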

[15] = read-out: Lipase C (LIPC), LIPC (gene 3990); experiment: LTEA_HepaRG_LIPC: Life Technologies and Expression Analysis (LTEA) Assay for Lipase C (LIPC) using HepaRG (AID 2283514)
Summary of the method: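 Read-out is LIPC transcript level by TaqMan qRT-PCR, normalized to three housekeeping genes, after 48 h chemical treatment of human HepaRG liver cells. Curves span eight concentrations topping at 100 uM; activity in either direction scored relative to 0.5% DMSO.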

[16] = read-out: Lipoprotein lipase (LPL), LPL (gene 4023); experiment: LTEA_HepaRG_LPL: Life Technologies and Expression Analysis (LTEA) Assay for Lipoprotein lipase (LPL) using HepaRG (AID 2283515)
Summary of the method: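 Read-out is LPL transcript level by qRT-PCR, normalized to three housekeeping genes and fitted bidirectionally against the DMSO control. Human HepaRG cells received chemicals for 48 h at up to 100 uM.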

[17] = read-out: MicroRNA 122 (MIR122), gene 406906; experiment: LTEA_HepaRG_MIR122: Life Technologies and Expression Analysis (LTEA) Assay for MicroRNA 122 (MIR122) using HepaRG (AID 2283516); further: the transcript read is the microRNA miR-122
Summary of the method: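 Differentiated human HepaRG cells were exposed 48 h in serum-free induction medium to eight half-log concentrations (top 100 uM, 0.5% DMSO). Transcript level was measured by TaqMan qRT-PCR, normalized to ACTB, GAPDH and POLR2A, and fitted bidirectionally versus DMSO.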

Measured: AC50

Chain of Hypoxia-inducible factor 1-alpha (Homo sapiens) (Q16665 whole entry, looked up): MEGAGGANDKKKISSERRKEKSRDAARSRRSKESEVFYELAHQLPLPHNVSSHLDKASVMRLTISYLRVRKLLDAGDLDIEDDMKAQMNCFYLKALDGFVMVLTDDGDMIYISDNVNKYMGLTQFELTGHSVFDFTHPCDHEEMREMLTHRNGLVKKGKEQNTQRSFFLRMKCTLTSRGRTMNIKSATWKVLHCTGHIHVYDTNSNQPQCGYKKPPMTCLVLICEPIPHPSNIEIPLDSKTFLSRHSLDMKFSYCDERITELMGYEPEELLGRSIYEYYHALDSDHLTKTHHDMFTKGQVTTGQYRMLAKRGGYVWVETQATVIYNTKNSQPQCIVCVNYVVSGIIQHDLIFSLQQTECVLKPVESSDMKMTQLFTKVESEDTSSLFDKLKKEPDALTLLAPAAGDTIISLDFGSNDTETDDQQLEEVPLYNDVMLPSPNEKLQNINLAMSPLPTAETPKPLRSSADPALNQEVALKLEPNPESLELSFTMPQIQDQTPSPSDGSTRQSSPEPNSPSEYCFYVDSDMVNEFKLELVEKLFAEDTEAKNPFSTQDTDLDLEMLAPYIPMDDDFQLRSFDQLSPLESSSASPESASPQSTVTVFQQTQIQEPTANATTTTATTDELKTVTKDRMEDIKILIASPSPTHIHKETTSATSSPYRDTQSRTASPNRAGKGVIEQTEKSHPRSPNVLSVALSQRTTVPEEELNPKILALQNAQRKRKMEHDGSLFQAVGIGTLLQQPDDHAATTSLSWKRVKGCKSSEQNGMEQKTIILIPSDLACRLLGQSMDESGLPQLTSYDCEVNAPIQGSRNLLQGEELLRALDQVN

Cn1c(=O)c2c(ncn2C)n(C)c1=O
inactive: all assays above

CC(C)=CCC/C(C)=C\CO
not listed: [2] | [5] | [10]
inactive: all other assays above

O=c1n(CC2CO2)c(=O)n(CC2CO2)c(=O)n1CC1CO1 (stereo unspecified)
active: [10] 50 µM | [15] 71.5 µM
inactive: all other assays above

CC[C@H]1OC(=O)[C@H](C)[C@@H](O[C@H]2C[C@@](C)(OC)[C@@H](O)[C@H](C)O2)[C@H](C)[C@@H](O[C@@H]2O[C@H](C)C[C@H](N(C)C)[C@H]2O)[C@](C)(O)C[C@@H](C)C(=O)[C@H](C)[C@@H](O)[C@]1(C)O
not listed: [2] | [5] | [14]
inactive: all other assays above

— PubChem BioAssay (EPA / NIEHS)
